SENP8 block-1 – SENP8 protease inhibitors, primary screen, biochemical, luminescence. Sentrin-specific protease 8 (Homo sapiens), Q96LD8. purified SENP8, Z-RLRGG-aminoluciferin cleavage. inhibition, % at 10 µM. actives 1.2% (n = 330,000). AID 2540, 2010; in the data active = inhibition above about 50%
SENP6 inh – SENP6 protease inhibitors, primary screen, biochemical, luminescence, uHTS. Sentrin-specific protease 6 (Homo sapiens), Q9GZR1. Recombinant SENP6 catalytic domain, aminoluciferin luminescence. inhibition, % at 10 µM. actives 1.8% (n = 330,000). AID 2599, 2010;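 active = inhibition above about 50% at the single tested dose, limit read from the data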
Target sequence (Q9GZR1 628-1112 limits assumed): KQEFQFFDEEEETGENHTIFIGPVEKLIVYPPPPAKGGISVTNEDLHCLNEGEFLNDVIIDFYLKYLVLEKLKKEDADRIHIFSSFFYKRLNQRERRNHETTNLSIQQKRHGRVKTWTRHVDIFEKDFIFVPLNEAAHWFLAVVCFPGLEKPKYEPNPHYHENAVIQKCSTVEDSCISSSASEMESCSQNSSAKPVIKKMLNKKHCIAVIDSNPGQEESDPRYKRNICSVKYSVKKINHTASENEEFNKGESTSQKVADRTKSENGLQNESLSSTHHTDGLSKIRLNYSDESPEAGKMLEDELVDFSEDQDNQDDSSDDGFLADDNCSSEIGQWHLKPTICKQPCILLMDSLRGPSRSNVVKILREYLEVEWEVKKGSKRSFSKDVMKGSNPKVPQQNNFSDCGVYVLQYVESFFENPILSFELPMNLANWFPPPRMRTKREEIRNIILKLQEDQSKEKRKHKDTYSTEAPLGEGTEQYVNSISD
SENP8 block-2 – human SENP8 protease inhibitors, primary screen, biochemical, fluorescence, Nedd8 protein substrate, uHTS; recombinant SENP8; inhibition, % at 20 µM; Sentrin-specific protease 8 (Homo sapiens), Q96LD8; actives 0.64% (n = 360,000); in the data active = inhibition mostly above about 40%, no sharp cut-off; inactive = mostly below about 27%
Platelet DG rel – inhibitors of platelet dense granule secretion, primary screen, cell-based, MLPCN, human platelets | human platelet-rich plasma, SFLLRN dense granule ATP release, luminescence | inhibition, %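 (compounds screened at 7.5 µM in platelet-rich plasma)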 | AID 1663, 2009 | actives 0.22% (n = 300,000);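 active = mean replicate score, as percent of positive control, at or above 50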
SENP7 block – SENP7 protease inhibitors, primary screen, biochemical, luminescence, uHTS; actives 1.5% (n = 330,000); Sentrin-specific protease 7 (Homo sapiens), Q9BQF6; recombinant SENP7, Z-RLRGG-aminoluciferin luminescence, 40 min; inhibition, % at 5 µM; AID 434973, 2010;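 active = inhibition above about 50% at the single test dose, limit read from the data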
SENP8 conf – human SENP8 protease inhibitors, confirmation, biochemical, Nedd8 protein substrate, single concentration; shares compounds with SENP8 block-2; purified SENP8, Nedd8-AMC/pro-Nedd8 cleavage fluorescence, 30 min; inhibition, % at 25 µM; actives 15% (n = 1,400); in the data active = inhibition mostly above about 39%, no sharp cut-off; inactive = mostly below about 34%
Each line names hits and unclear results; the compound was inactive in the other large screens (follow-up assays come after a bar, where shown). Only some compounds are listed: those with a hit (about 2.4% of all), similar ones and a draw of the others.

CCCC(C)NC(=O)Cn1c(=O)c2c(ncn2CCC(C)C)n(Cc2ccccc2)c1=O (centres undefined)	none
O=C1CN(S(=O)(=O)c2cccc(Br)c2)CCN1	none (no result: Platelet DG rel)
CC(=O)n1cc(CO)c2ccccc21	SENP8 block-2 45 | SENP8 conf inactive
COc1ccc(-c2cn3c(C)c(C(=O)N4CCCc5ccccc54)sc3n2)cc1	none
O=C(O)c1ccc(NS(=O)(=O)c2ccc3c(c2)C(=O)c2ccccc2C3=O)cc1	none
CCC1(c2ccccc2)NC(=O)N(CC(=O)Nc2cc(S(=O)(=O)N3CCCCC3)ccc2OC(C)C)C1=O (centres undefined)	none
COc1ccc(CNC(=O)[C@@H](NC(=O)C2CCN(C(=O)[C@@H](N)CC(C)C)CC2)C(C)C)cc1	SENP8 block-2 52 | SENP8 conf inactive
c1ccc(Nc2cc(Nc3ccccc3)[nH]n2)cc1	SENP8 block-2 55 | SENP8 conf inactive
CCOC(=O)/C(C#N)=C1/C=Cc2ccccc2N1CC	SENP8 block-2 41 | SENP8 conf inactive
COc1cc(SC)ccc1C(=O)Nc1ccc2c(c1)OCO2	none (no result: SENP8 block-1, SENP6 inh, SENP7 block)
O=C(CCl)Nc1cccc(S(=O)(=O)NC2=NCCC2)c1	SENP8 block-2 46 | SENP8 conf inactive
Cc1ccc(NC(=S)NNC(=O)c2cn(C)nc2C)cc1	SENP8 block-2 42.6 | SENP8 conf inactive
O=C(c1cccs1)N1CCCc2ccccc21	none
CC(CCc1ccccc1)NCc1cccc2ccccc12 (centres undefined)	none
CCC(CO)Oc1cc(NCc2cccc(C)c2)c2ncn(C(C)C)c2c1 (centres undefined)	SENP8 block-2 41.7 (no result: Platelet DG rel) | SENP8 conf 54.5
C[C@H]1CN([C@@H](C)CO)C(=O)CCCn2nncc2CO[C@@H]1CN(C)C(=O)c1ccc(N2CCN(C)CC2)cc1	SENP8 block-2 50 (no result: SENP8 block-1, SENP6 inh, Platelet DG rel, SENP7 block) | SENP8 conf inactive
Cn1c(N)c(C(=O)CSc2nnc(NC3CCCCC3)s2)c(=O)n(C)c1=O	none (no result: Platelet DG rel)
COc1ccc(N2C(=O)Cc3ccccc3C2=O)cc1	SENP8 block-2 84.3 | SENP8 conf inactive
C=CCOc1ccc(/C=C/C(=O)OCC(=O)N2CCN(C(C)=O)CC2)cc1	none (no result: Platelet DG rel)
CN(C)c1ccc(C=C(C#N)C(=O)c2ccccc2)cc1Br	none (no result: SENP8 block-1, SENP6 inh, Platelet DG rel, SENP7 block)
CC1CCCC(C)N1C(=S)SCC(=O)O (centres undefined)	none
CC1CN(C(=O)COC(=O)c2ccc(F)cc2Cl)CC(C)O1 (centres undefined)	none
Cc1nc(-c2ccc(NC(=O)/C=C\C(=O)O)cc2)cs1	none
COC(=O)C1=COC(OC2OC(CO)C(O)C(O)C2O)C2C1C=CC2(O)CO (centres undefined)	SENP8 block-2 41 (no result: Platelet DG rel) | SENP8 conf inactive
Cc1ccc2nc(SCC(=O)NCCc3ccccc3)nc(=O)n2c1	none
Cc1cc(C)n(C(CC(=O)N2CCc3ccccc3C2)C(=O)O)n1 (centres undefined)	SENP8 block-2 44 | SENP8 conf inactive
Cn1c2ccccc2c2nnc(NN)nc21	SENP8 block-2 77 | SENP8 conf 38
COc1ccc(N/C=C/c2nc(SC)nnc2C)cc1	SENP8 block-2 35.6 | SENP8 conf inactive
O=[N+]([O-])c1cc(F)c2cccnc2c1O	SENP8 block-2 52 | SENP8 conf 93
O=C(NCc1ccc(F)cc1)c1cc2c(s1)CS(=O)(=O)C2	none
O=C(/C=C/c1cccc([N+](=O)[O-])c1)OCC1CCCO1 (centres undefined)	none
CC1=NN(c2ccccc2)C(=O)C1C(=S)SC1CC(=O)NC1=O (centres undefined)	SENP8 block-2 45 (no result: SENP8 block-1, SENP6 inh, Platelet DG rel, SENP7 block) | SENP8 conf inactive
CCN(CC)S(=O)(=O)c1cccc(C(=O)NCCCn2ccnc2)c1	SENP8 block-2 42 | SENP8 conf inactive
CC(C)(C)c1ccc(OCC(=O)N2CCN(C=O)CC2)cc1	SENP8 block-2 44 | SENP8 conf inactive
CN(C)/C=C/C=C1C(=O)CCCC1=O	SENP8 block-2 49 | SENP8 conf inactive
O=C(Oc1cccc([N+](=O)[O-])c1)C1CCN(C(=O)c2ccc(F)cc2)CC1	none
CCC(CC)=NNc1ccc(S(N)(=O)=O)cc1[N+](=O)[O-]	SENP8 block-2 47 | SENP8 conf inactive
CN1CCC2(CC1)N=C(c1ccc(F)cc1)C(=S)N2C(=O)c1ccc(C(C)(C)C)cc1	SENP8 block-2 52.7 | SENP8 conf inactive
CCN(CC)C1=C(Cl)C(=O)C(Cl)C12OCCO2 (centres undefined)	none
O=C1CCCCCCCN1Cc1ccccc1	none
COc1ccc(NC(=O)NNc2cc(N3CCOCC3)nc(N3CCOCC3)n2)cc1	SENP8 block-2 44 | SENP8 conf inactive
CCc1cc2c(cc3c(=O)n(CC(=O)N4CCN(C)CC4)ncn32)s1	none
COc1nsnc1NS(=O)(=O)c1ccc(NC(=S)NC(=O)c2ccncc2)cc1	none
CC1CCC(=NNc2ccc(C(F)(F)F)cc2[N+](=O)[O-])CC1 (centres undefined)	SENP8 block-2 43 | SENP8 conf inactive
Cc1[nH][nH]c(=O)c1C(c1c(C)[nH][nH]c1=O)c1cn(Cc2ccc(Cl)c(Cl)c2)c2ccccc12	SENP8 block-2 72.8 (no result: SENP8 block-1, SENP6 inh, SENP7 block) | SENP8 conf 68.3
COc1cccc(CNC(=O)CCC2CCCN(C(=O)c3ccoc3)C2)c1 (centres undefined)	none
O=[N+]([O-])c1ccc(-[n+]2nc(-c3ccccc3)nn2-c2ccccc2)cc1	SENP8 block-2 50 | SENP8 conf 45
COc1ccc(OC)c(S(=O)(=O)N(C)CC(=O)N2CCc3ccccc3C2)c1	SENP8 block-2 58 | SENP8 conf 71
CC(C)C[C@H](NC(=O)c1cc2cc(Cl)ccc2n1C)C(=O)N1CCC[C@H]1C(=O)O	SENP8 block-2 47 | SENP8 conf inactive
COc1ccccc1CNC(=O)COC(=O)C1CCN(S(=O)(=O)c2ccc(C)c(C)c2)CC1	none
CC(=O)NCCc1ccc(C(=O)COC(=O)c2cccs2)cc1	none (no result: SENP8 block-1, SENP6 inh, Platelet DG rel, SENP7 block)
NCCNc1ccc(C(=O)N2c3ccccc3Sc3ccccc32)cc1[N+](=O)[O-]	SENP8 block-2 52 | SENP8 conf inactive
CCC(C)Nc1nc(N)c([N+](=O)[O-])c(Nc2cc(OC)ccc2OC)n1 (centres undefined)	SENP8 block-2 45 | SENP8 conf inactive
Cc1ccc2[nH]c(C)c(/C=C/c3cc[n+](C)cc3)c2c1	SENP8 block-2 40 | SENP8 conf inactive
COc1cccc(NC(=O)c2ccc(N3C(=O)C4CCC(C)CC4C3=O)cc2)c1 (centres undefined)	none
